D1 PAM = human D1 dopamine receptor positive modulation. HEK293 TREx D1 cells, calcium flux, dopamine EC20 potentiation. actives 0.036% (n = 360,000). potentiation, % at 10 µM; in the data active means potentiation above about 30%; further: 0% is about no effect
Target sequence (P21728 whole entry, looked up): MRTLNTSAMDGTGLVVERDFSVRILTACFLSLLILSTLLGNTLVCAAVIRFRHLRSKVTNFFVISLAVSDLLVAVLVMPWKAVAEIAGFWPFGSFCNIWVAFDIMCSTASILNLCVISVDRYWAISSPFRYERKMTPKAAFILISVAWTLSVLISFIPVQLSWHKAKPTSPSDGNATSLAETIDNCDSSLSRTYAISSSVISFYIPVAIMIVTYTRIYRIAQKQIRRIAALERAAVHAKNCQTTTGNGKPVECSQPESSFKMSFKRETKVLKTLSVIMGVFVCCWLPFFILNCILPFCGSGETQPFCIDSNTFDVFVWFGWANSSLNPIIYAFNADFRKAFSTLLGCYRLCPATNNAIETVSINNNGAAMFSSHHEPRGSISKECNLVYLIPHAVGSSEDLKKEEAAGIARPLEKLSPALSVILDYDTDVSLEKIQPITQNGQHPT
DRD3 agonist = D3 dopamine receptor (human) agonism; P35462; D3R DiscoveRx beta-arrestin cells, luminescence, 90 min; max activation, %; actives 0.58% (n = 410,000); in the data active means max activation above about 30%; further: 0% is about no effect
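Agonist mode: compounds and dopamine controls were applied to plated cells for 90 min at 37 degrees C after an overnight attachment at 1500 cells/well. Luminescent read-out followed 30 - 60 minutes at room temperature with DiscoveRx detection reagent.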
D1 ag = activates the human D1 dopamine receptor. P21728. HEK293 T-REx D1 cells, calcium flux, agonist mode. activation, % at 2 µM. actives 1% (n = 360,000). AID 504660; in the data active means activation above about 30%; further: 0% is about no effect
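Inducible HEK293 T-REx D1 cells, force-coupled to calcium signalling, were plated at 4000 cells/well with tetracycline and held overnight at 30 C. After no-wash calcium dye loading, compound-evoked calcium rise over 180 s flagged agonists.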
D3 antag = antagonists of human D3 dopamine receptor. P35462. max response, negative = inhibition, %. D3R cells, DiscoveRx beta-arrestin luminescence, antagonist mode; stronger effect = lower value. actives 2.5% (n = 360,000); in the data active means max response below about -50%; inconclusive means no clear call, values can overlap the other calls; further: on the % scale 0 is the no-effect control and ±100 the full control effect
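Cells plated overnight at 1500 cells/well, then exposed to library compounds with dopamine controls for 90 minutes at 37 degrees C. DiscoveRx reagent added for 30–60 minutes at room temperature; luminescence read, quantitative HTS format.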
D1 antag = human D1 dopamine receptor antagonism. activity change, negative = inhibition, % at 10 µM. actives 3.2% (n = 360,000). P21728. HEK293 TREx D1 cells, calcium flux, dopamine EC80; stronger effect = lower value; in the data active means activity change below about -30%; further: on the % scale 0 is the no-effect control and ±100 the full control effect
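Cells carrying a force-coupled, tetracycline-inducible human D1 receptor report calcium flux. Each well gets a 10 s baseline, compound with 180 s monitoring, then an EC80 dopamine stimulus with a second 180 s kinetic read.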
* = called active by the depositor; ! = not confirmed by another sample. An excerpt weighted towards active compounds, which were near 6% of everything screened.

`O=C(CCNS(=O)(=O)c1ccc(Br)s1)Nc1ccc(Cl)cc1` gave D1 PAM -5, DRD3 agonist 1, D1 ag 6, D3 antag -52* and D1 antag -4.
For COc1cccc(OCC(O)CN2CCN(c3ncccn3)CC2)c1 (stereo not drawn) the results were D1 PAM 7, DRD3 agonist 8, D1 ag 3, D3 antag -19 and D1 antag -9.
For CCOc1ccc(S(=O)(=O)N2CCN(CC)CC2)cc1NC(=O)c1ccccc1F the results were D1 PAM -4, DRD3 agonist 2, D1 ag 1, D3 antag -11 and D1 antag -2.
CC(=O)NC(c1cccc([N+](=O)[O-])c1)c1c(OC(C)=O)ccc2ccccc12 (stereo not drawn) was read as DRD3 agonist -7 and D3 antag -68*.
For O=C1C=CC(=O)N1c1ccccc1N1C(=O)C=CC1=O the results were DRD3 agonist -38 and D3 antag -113*.
`COc1ccc(C)cc1N=Nc1ccc(O)c2ncccc12` gave D1 PAM 3, DRD3 agonist -21, D1 ag 4, D3 antag -117* and D1 antag 18.
Screening CCOC(=O)[C@H]1[C@H]2COc3ccc(OC)cc3[C@H]2N2C(=O)CNC(=O)[C@@]12C returned D1 PAM 1, DRD3 agonist -5, D1 ag -1 and D3 antag 3.
O=C(O)[C@@H]1Cc2c([nH]c3ccccc23)C2CCC(=O)N21 (stereo partly drawn) was read as D1 PAM 3, DRD3 agonist -6, D1 ag 2, D3 antag -2 and D1 antag 0.
`Cc1nn(-c2ccccc2)c2c1N(CCCC(=O)NCc1ccc(Cl)cc1)C(=O)CS2` gave D1 PAM -4, DRD3 agonist -8, D1 ag 1 and D1 antag -48*.
For O=C(Cn1[nH]c(=O)c2ccccc2c1=O)OCC(=O)c1ccccc1 the results were D1 PAM 4, DRD3 agonist 10, D1 ag 3, D3 antag 3 and D1 antag 5.
For Cc1ccc(S(=O)(=O)c2nnn3c2nc(NC2CCCCC2)c2sccc23)cc1 the results were D1 PAM -1, DRD3 agonist 5, D1 ag 0 and D1 antag -2.
COc1ccc(Cl)cc1S(=O)(=O)Nc1cccc(-c2ccc(N3CCCC3)nn2)c1 was read as D1 PAM 3, DRD3 agonist 24, D1 ag 1 and D1 antag 6.
Screening Cc1ccc2nc(N(CCCN(C)C)C(=O)CCc3ccccc3)sc2c1 returned D1 PAM 0, DRD3 agonist -25, D1 ag 16, D3 antag inconclusive and D1 antag -2.
`COc1ccccc1C(=O)NC1(C(F)(F)F)C(=O)NC(C)=C1C#N` (stereo not drawn) gave D1 PAM -5, DRD3 agonist 3, D1 ag 0 and D1 antag 5.
`COc1ccc(Cn2ccc3nc(C)c(C(=O)N4CCN(c5ccccc5OC)CC4)cc3c2=O)cc1` gave D1 PAM -1, DRD3 agonist 18, D1 ag -1 and D1 antag -33*.
`O=C(O)CCCn1cc(NC(=O)COc2ccccc2F)cn1` gave D1 PAM 1, DRD3 agonist 5, D1 ag 8, D3 antag 9 and D1 antag -39*!.
CN1CCN(c2nc(Nc3cccc(C(F)(F)F)c3)nc(N3CCOCC3)n2)CC1 was read as D1 PAM -12, DRD3 agonist -30, D1 ag 0, D3 antag -98* and D1 antag -6.
CCOC(=O)CC(NC(=O)CCc1c(C)nc2c(c(C)nn2-c2ccc(C)c(C)c2)c1C)c1ccc(C)cc1 (stereo not drawn) was read as D1 PAM -6, DRD3 agonist 4, D1 ag 6 and D1 antag 4.
Screening CCOC(=O)c1sc(Nc2cccc(Cl)c2)nc1C returned D1 PAM 5, DRD3 agonist -10, D1 ag 2, D3 antag 1 and D1 antag 11.
CCC(=O)Nc1ccc2c(c1)nc(CCN1CCC(C)CC1)n2C was read as D1 PAM -7, DRD3 agonist -14, D1 ag 1, D3 antag -20 and D1 antag 13.
`CC(=O)Nc1ccc(OC(=O)c2ccccc2OC(C)=O)cc1` gave DRD3 agonist -5.
`CCN(CC)CCCNC(=O)Cc1csc2nc(-c3ccc(Cl)cc3)cn12` gave D1 PAM -2, DRD3 agonist -4, D1 ag 0 and D1 antag 2.
O=C1c2ccccc2C(=O)N1CC1CO1 (stereo not drawn) was read as DRD3 agonist 63* and D3 antag -2.
Cc1ccc(/C(O)=C/C(=O)C(=O)NNC(=O)C(O)(c2ccccc2)c2ccccc2)cc1 was read as D1 PAM 1, DRD3 agonist 4, D1 ag 3, D3 antag -88* and D1 antag -5.
`CC(C)n1nnnc1SCC(=O)N(C)C1CCS(=O)(=O)C1` (stereo not drawn) gave DRD3 agonist 2 and D3 antag 13.
Screening CSC1=N/C(=C\c2ccc(Cl)cc2)C(=O)N1N(C)C returned D1 PAM -4, DRD3 agonist 10, D1 ag 9, D3 antag 7 and D1 antag -5.
For O=C(Nc1ccc(N2CCOCC2)cc1)C1CCCCN1S(=O)(=O)c1ccccc1 (stereo not drawn) the results were D1 PAM -3, DRD3 agonist 5, D1 ag 5, D3 antag 9 and D1 antag -32*.
Screening Cc1ccc(F)cc1NC(=O)CCOc1ccccc1 returned D1 PAM -7, DRD3 agonist 9, D1 ag 6, D3 antag 7 and D1 antag -31*.
CC(=O)c1cccc(NC(=S)NC(=O)Cc2ccccc2)c1 was read as D1 PAM -4, DRD3 agonist -5, D1 ag 20, D3 antag -5 and D1 antag -5.
O=C(NCC(c1ccc2c(c1)OCO2)N1CCN(c2ccccc2)CC1)c1ccccc1 (stereo not drawn) was read as D1 PAM 4, DRD3 agonist -21, D1 ag 1 and D1 antag -11.
`CCOc1ccc(Cn2nnc3c(=O)[nH]c(C4CCN(C(=O)c5ccccc5)CC4)nc32)cc1` gave D1 PAM -1, DRD3 agonist 4, D1 ag 0 and D1 antag 3.
`O=c1c2cc(F)ccc2sn1-c1ccccc1` gave D1 PAM -8, DRD3 agonist -17, D1 ag 39*, D3 antag -12 and D1 antag -6.
